Granule exo inh = lytic granule exocytosis inhibition | TALL-104 LAMP-1 surface exposure, flow cytometry; cells stimulated with thapsigargin and PMA | inhibition, % at 10 µM | 360,000 compounds, 0.66% hits | AID 651702;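 active = inhibition above about 55%, limit read from the data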
PG9 binder = PG9 antibody binding by small molecule. TR-FRET gp120-PG9 antibody binding. inhibition, % at 6.7 µM. 360,000 compounds, 0.43% hits; in the data active = inhibition above about 8.5%
NR1D1 modulator = modulates human Rev-erb alpha binding to DNA; P20393; Rev-erbα–FITC-DNA binding, fluorescence polarization, 90 min; activity, % at 10 µM; 370,000 compounds, 0.79% hits; AID 1259318;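 active = activity above about 14%, limit read from the data; passing the limit was not always enough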;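 also: 0% = DMSO wells with 35 nM protein and 100% = DMSO wells with 750 nM protein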
VLA-4 inh = inhibition in a human VLA-4 binding assay | P13612 | VLA-4 expressing cells, ligand binding flow cytometry | inhibition, % (about 7 µM as worked out from the volumes in the protocol) | 330,000 compounds, 0.2% hits | AID 2557; in the data active = inhibition above about 50%
ABCB6 inh 2 = human ABCB6 transporter inhibition; Q9NP58; fluorescence ratio to DMSO, % at 10 µM; K562-ABCB6 porphyrin accumulation, flow cytometry, 1 h; hits give low values; 360,000 compounds, 0.19% hits;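 active = fluorescence ratio to DMSO below 75%, the collection mean minus 3 SD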;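 also: signal is porphyrin accumulated inside mitochondria; 100% equals median channel fluorescence of DMSO control wells; lower ratio means ABCB6 inhibition with less porphyrin fluorescence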
VLA-4 allo CP = human VLA-4 allosteric modulation in cherry picked compounds; shares compounds with VLA-4 inh; U937 cells, HUTS-21 LIBS mAb binding, flow cytometry; LDV ligand present at threefold Kd; inhibition, % at 6.7 µM; 1,300 compounds, 2% hits; AID 2813; in the data active = inhibition above about 40%;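 also: 0% = ligand without compound and 100% = no ligand background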
Active calls of the source: *. Shown are actives, neighbours in structure and some others; about 2% of the full set was active somewhere.

How did Cc1ccc(-c2nnc3ccc(SC(C)C(=O)O)nn23)cc1 (stereo not drawn) do in these assays?
Granule exo inh: 18; PG9 binder: 2; NR1D1 modulator: -2; VLA-4 inh: -12; ABCB6 inh 2: 98; VLA-4 allo CP: -1

Results for Cc1ccc(-c2cc(-c3nnc(SCc4cccc5ccccc45)n3N)[nH]n2)cc1 ?
NR1D1 modulator: -2

Results for COc1ccc2c(c1)c(=O)oc1cc(OCC(=O)NC3CCCCC3)ccc12 ?
Granule exo inh: -2; PG9 binder: 4; NR1D1 modulator: -9; VLA-4 inh: 1; ABCB6 inh 2: 100

Results for Cc1ccc(C)c(N/C(N)=N/c2nc(C)cc(C)n2)c1 ?
Granule exo inh: -1; PG9 binder: 0; NR1D1 modulator: 2; VLA-4 inh: 54*; ABCB6 inh 2: 104; VLA-4 allo CP: 3

Results for C=C1C(=O)[C@]23C[C@H]1CC[C@H]2[C@]1(C)CCC[C@@](C)(C(=O)OC)[C@H]1C[C@@H]3O ?
NR1D1 modulator: -3

What do the screens show for `CCOC(=O)c1c(C)[nH]c(C(=O)COC(=O)C2(C)CC2(Cl)Cl)c1C` (stereo not drawn)?
Granule exo inh: 8; PG9 binder: -1; NR1D1 modulator: -4; VLA-4 inh: -9; ABCB6 inh 2: 87; VLA-4 allo CP: 3

Results for COc1ccccc1N(C)S(=O)(=O)c1ccc(C(=O)NCCc2ccc(F)cc2)cc1 ?
Granule exo inh: 2; PG9 binder: 0; NR1D1 modulator: 8; VLA-4 inh: 15; ABCB6 inh 2: 99

What do the screens show for `CC(C)c1ccc(C2(C)NC(=O)N(CC(=O)NC3CCCC(C)C3C)C2=O)cc1` (stereo not drawn)?
Granule exo inh: -3; PG9 binder: 0; NR1D1 modulator: 4; VLA-4 inh: 52*; ABCB6 inh 2: 96; VLA-4 allo CP: 0

Results for Cc1nc2nc(SCC(=O)c3cccc([N+](=O)[O-])c3)[nH]c2cc1Br ?
Granule exo inh: 6; PG9 binder: -3; NR1D1 modulator: 1; VLA-4 inh: 44; ABCB6 inh 2: 125; VLA-4 allo CP: -9

Results for COc1ccc(NC(=O)Nc2ccc(F)cc2)cn1 ?
Granule exo inh: -11; PG9 binder: -1; NR1D1 modulator: -3; VLA-4 inh: 4; ABCB6 inh 2: 89; VLA-4 allo CP: 6

How did COc1ccc2cc1Oc1cc3c(cc1OC)CC[N+](C)(C)[C@H]3Cc1ccc(cc1)Oc1c(OC)c(OC)cc3c1[C@@H](C2)[N+](C)(C)CC3 do in these assays?
NR1D1 modulator: -4

Results for CCN1CCN(c2nc(Nc3cccc(OC)c3)nc(N)c2[N+](=O)[O-])CC1 ?
Granule exo inh: -4; PG9 binder: 0; NR1D1 modulator: -7; VLA-4 inh: 44; ABCB6 inh 2: 107; VLA-4 allo CP: -28

What do the screens show for `COC(=O)[C@]1(Cc2ccccc2)N[C@H](CN(C)C(=O)c2ccc(C(C)(C)C)cc2)[C@@H]2C(=O)N(Cc3ccccc3)C(=O)[C@@H]21`?
Granule exo inh: 1; PG9 binder: 1; NR1D1 modulator: 2; VLA-4 inh: 15; ABCB6 inh 2: 100; VLA-4 allo CP: 1

How did O=C(c1ccco1)N1CCN(C(=O)c2cc(-c3ccncc3)nc3ccc(Br)cc23)CC1 do in these assays?
Granule exo inh: 3; PG9 binder: -1; NR1D1 modulator: 1; VLA-4 inh: -1; ABCB6 inh 2: 94; VLA-4 allo CP: 2

How did O=C1Cc2cc(S(=O)(=O)Nc3ccc(N4CCOCC4)cc3)ccc2N1 do in these assays?
Granule exo inh: -2; PG9 binder: 0; NR1D1 modulator: 4; VLA-4 inh: 10; ABCB6 inh 2: 96; VLA-4 allo CP: -10

What do the screens show for `COc1ccc(C(=O)OCc2cc(=O)oc3cc(C)ccc23)cc1S(=O)(=O)N1CCOCC1`?
Granule exo inh: -1; PG9 binder: 0; NR1D1 modulator: -3; ABCB6 inh 2: 96

Results for CCc1ccc([C@H]2C(C(=O)O)=C[C@@H](CC3CCCC3)N2S(=O)(=O)c2ccc(C)cc2)cc1 ?
Granule exo inh: 2; PG9 binder: -2; NR1D1 modulator: -3; VLA-4 inh: 27; ABCB6 inh 2: 101; VLA-4 allo CP: 8

What do the screens show for `C#CCOCCOCCOCCNc1nc(N2CCOCC2)nc(N2CCN(C(=O)[C@H](CCC(=O)O)n3cc(C(N)CO)nn3)CC2)n1` (stereo partly drawn)?
NR1D1 modulator: 0

Results for COc1cccc(N2CCN(C(=O)c3ccc(Cl)c(NC4=NC5CS(=O)(=O)CC5S4)c3)CC2)c1 (stereo not drawn) ?
Granule exo inh: -14; PG9 binder: -1; NR1D1 modulator: -8; VLA-4 inh: 0; ABCB6 inh 2: 102; VLA-4 allo CP: 0

What do the screens show for `CCC(CC)NC(=O)Nc1cccc(C)c1C`?
Granule exo inh: -8; PG9 binder: -1; NR1D1 modulator: 4; VLA-4 inh: 45; ABCB6 inh 2: 97; VLA-4 allo CP: 8

Results for CCN(C[C@H]1N[C@@](Cc2ccccc2)(C(=O)OC)[C@H]2C(=O)N(Cc3ccccc3)C(=O)[C@@H]12)C(=O)COc1ccccc1 ?
Granule exo inh: 1; PG9 binder: 1; NR1D1 modulator: 3; VLA-4 inh: 56*; ABCB6 inh 2: 98; VLA-4 allo CP: 3

How did COc1cc(NS(=O)(=O)c2ccc(N)cc2)ncn1 do in these assays?
NR1D1 modulator: -9; VLA-4 inh: 63*; VLA-4 allo CP: -4

What do the screens show for `CCOc1ccccc1/C=C(/C#N)C(N)=O`?
Granule exo inh: 8; PG9 binder: 2; NR1D1 modulator: 0; VLA-4 inh: 1; ABCB6 inh 2: 89; VLA-4 allo CP: 2

How did C[C@@H]1COc2cc(Br)ccc2S(=O)(=O)N1Cc1cn(Cc2ccc(C(F)(F)F)cc2)nn1 do in these assays?
NR1D1 modulator: -2

How did CC(C)(C)OC(=O)n1cc(C(=O)c2ccccc2O)cn1 do in these assays?
Granule exo inh: 20; PG9 binder: 0; NR1D1 modulator: -3; VLA-4 inh: 50*; ABCB6 inh 2: 101; VLA-4 allo CP: 7

How did O=C(Nc1ccc(F)cc1)Nc1c(-c2ccc(C(F)(F)F)cc2)nc2ncccn12 do in these assays?
NR1D1 modulator: -4

Results for Cc1onc(C(=O)N2CCN(C(c3ccc(F)cc3)c3ccc(F)cc3)CC2)c1[N+](=O)[O-] ?
NR1D1 modulator: 5

Results for S=C(NCCN(C1CCCCC1)C1CCCC1)Nc1cccc(Cl)c1 ?
Granule exo inh: 1; PG9 binder: 2; NR1D1 modulator: 3; VLA-4 inh: 19; ABCB6 inh 2: 96

How did CCOC(=O)C1(Cc2ccccc2)CCCN(CCO)C1 (stereo not drawn) do in these assays?
Granule exo inh: 54; PG9 binder: 1; NR1D1 modulator: 9; VLA-4 inh: 9; ABCB6 inh 2: 102

What do the screens show for `COC(=O)[C@]12C[C@H](CC(=O)NCc3cccc(C(F)(F)F)c3)C(=O)N(Cc3ccccc3)C1=C[C@H](C(C)C)O[C@@H]2C1CC1`?
PG9 binder: 0; NR1D1 modulator: -2

Screens: PubChem, several laboratories
